Experimental data reported in PubChem BioAssay (NCATS).
Records with an inconclusive call do not appear. Where a call stands in place of a potency, no number is given. Calls of active or inactive are those of the source. Calls follow the shape of the dose curve; as a rule, active = well fitted inhibition curve with a large enough effect; inconclusive = small, poorly fitted or top-dose-only effect; inactive = flat fitted curve, though single readings scatter.
Potency is read from the fitted curve at half-maximal effect.

Each compound was assayed against Voltage-gated inwardly rectifying potassium channel KCNH2 (Homo sapiens) (UniProt Q12809) (assay: qHTS Assay for Small Molecule Inhibitors of the Human hERG Channel Activity (AID 588834;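 also: lower thallium flux fluorescence means stronger hERG block; nearly all actives have a fitted effect of over 50% in size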)). Conditions: U2OS BacMam hERG, FluxOR thallium flux fluorescence; series mostly up to 46.1 µM.
Sequence of Voltage-gated inwardly rectifying potassium channel KCNH2 (Homo sapiens) (Q12809 whole entry, looked up): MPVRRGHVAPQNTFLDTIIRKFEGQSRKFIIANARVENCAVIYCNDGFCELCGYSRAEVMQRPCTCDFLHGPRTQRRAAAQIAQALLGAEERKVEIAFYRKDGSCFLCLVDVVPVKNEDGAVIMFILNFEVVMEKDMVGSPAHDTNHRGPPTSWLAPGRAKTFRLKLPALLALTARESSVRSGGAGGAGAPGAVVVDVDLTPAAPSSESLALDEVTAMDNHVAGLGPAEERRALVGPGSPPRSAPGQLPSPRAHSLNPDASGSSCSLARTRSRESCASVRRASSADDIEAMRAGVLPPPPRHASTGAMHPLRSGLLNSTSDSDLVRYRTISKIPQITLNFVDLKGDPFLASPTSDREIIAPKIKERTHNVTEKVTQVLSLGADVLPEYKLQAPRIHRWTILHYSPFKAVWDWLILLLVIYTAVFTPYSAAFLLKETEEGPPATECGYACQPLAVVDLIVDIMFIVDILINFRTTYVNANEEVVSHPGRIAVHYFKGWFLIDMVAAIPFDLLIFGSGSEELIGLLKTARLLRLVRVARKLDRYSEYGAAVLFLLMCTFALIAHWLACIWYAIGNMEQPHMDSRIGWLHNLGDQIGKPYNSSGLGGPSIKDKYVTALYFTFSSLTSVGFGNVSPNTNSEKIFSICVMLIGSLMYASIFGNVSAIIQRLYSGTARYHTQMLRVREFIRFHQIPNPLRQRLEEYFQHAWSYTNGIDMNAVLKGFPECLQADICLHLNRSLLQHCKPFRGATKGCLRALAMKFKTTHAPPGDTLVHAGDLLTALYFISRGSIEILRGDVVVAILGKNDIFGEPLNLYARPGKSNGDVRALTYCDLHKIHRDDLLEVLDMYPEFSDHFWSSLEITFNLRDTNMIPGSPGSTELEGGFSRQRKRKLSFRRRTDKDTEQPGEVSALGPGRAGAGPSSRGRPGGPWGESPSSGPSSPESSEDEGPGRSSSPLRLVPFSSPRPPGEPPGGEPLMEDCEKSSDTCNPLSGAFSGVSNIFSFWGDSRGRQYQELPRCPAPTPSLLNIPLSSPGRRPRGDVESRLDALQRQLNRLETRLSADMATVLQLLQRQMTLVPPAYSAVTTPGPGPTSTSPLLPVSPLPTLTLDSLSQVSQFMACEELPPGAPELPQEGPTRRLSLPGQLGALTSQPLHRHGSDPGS
Summary of the method: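 Thallium-flux (FluxOR) read-out on FDSS: fluorescence read 10 s before and 2 min after stimulation buffer. hERG-BacMam-transduced U2OS cells, compound exposure about 10 min. AC50 by standard Hill equation.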
In the case of `CN1CCC(CN2c3ccccc3Sc3ccccc32)C1` (stereo not drawn), the Potency is reported as 12.6 µM (active).
In the case of `CC1(C)S[C@@H]2[C@H](NC(=O)Cc3ccccc3)C(=O)N2[C@H]1C(=O)O`, the Potency is reported as “inactive”.
In the case of `O=C(O)C[C@H](O)C[C@H](O)/C=C/c1c(C2CC2)nc2ccccc2c1-c1ccc(F)cc1`, the Potency is reported as “inactive”.
`CCCC(=O)O[C@]1(C(=O)COC(C)=O)CC[C@H]2[C@@H]3C[C@H](F)C4=CC(=O)C=C[C@]4(C)[C@@]3(F)[C@@H](O)C[C@@]21C` was tested, and the Potency was “inactive”.
With `CC(=O)OCC(=O)[C@@]1(O)CC[C@H]2[C@@H]3C[C@H](C)C4=CC(=O)C=C[C@]4(C)[C@H]3[C@@H](O)C[C@@]21C` the Potency was “inactive”.
With `CO/N=C(\C(=O)N[C@@H]1C(=O)N2C(C(=O)O)=C(CSc3cnns3)CS[C@H]12)c1csc(N)n1` the Potency was “inactive”.
`C[C@H](CCC(=O)O)[C@H]1CC[C@H]2[C@@H]3[C@H](O)C[C@@H]4C[C@H](O)CC[C@]4(C)[C@H]3CC[C@]12C` was tested, and the Potency was “inactive”.
With `CCOC(=O)C1=CC2(CC)CCCN3CCc4c(n1c1ccccc41)C32` (stereo not drawn) the Potency was 0.0891 µM (active).
